Consider 9 compounds from PubChem BioAssay (NCI).

This is part of a sample that, as a whole, favours compounds with a hit. Of some 83,000 tested, about 20% had one in any assay.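 Treatment: one concentration, 48 hours, 96-well format. Scoring: percent growth, with anything below 10 considered active.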 Unmarked numbers belong to inactive results. Active and inactive are the calls of the source.

Among the test systems are SK-MEL-2 melanoma; EKVX NSCLC; SN12C renal; UO-31 renal; TK-10 renal; ACHN renal; CAKI-1 renal; A498 renal; CCRF-CEM leukemia; MOLT-4 leukemia; RPMI-8226 leukemia; OVCAR-8 ovarian; OVCAR-5 ovarian; SK-OV-3 ovarian; IGROV1 ovarian; OVCAR-3 ovarian; NCI/ADR-RES ovarian; HS 578T breast; OVCAR-4 ovarian; SR leukemia.
Assay in all cases: NCI-60 one-dose screen, 48 h (100 = growth as untreated, 0 = no growth, -100 = all killed)
What all share (settings): 10 µM unless noted

As for `NC(N)=NN=C(c1ccccc1)c1ccccc1`, the growth is 39.3% in the assay with SK-MEL-2 melanoma; 65.3% in the assay with EKVX NSCLC; 51.3% in the assay with SN12C renal; 63.6% with UO-31 renal; 46.1% in the assay with TK-10 renal; 48.1% with ACHN renal. For the same compound, the growth with CAKI-1 renal is 50.4%; in the assay on A498 renal, 34%; in the assay with CCRF-CEM leukemia, 27.7%; in the assay with MOLT-4 leukemia it was 31.8%; in the assay with RPMI-8226 leukemia it was 25%; in the assay with OVCAR-8 ovarian it was 40%. Moreover, the growth in the assay with OVCAR-5 ovarian is 79.3%; in the assay on SK-OV-3 ovarian it was 5.22% (active); with IGROV1 ovarian, 48.1%; in the assay with OVCAR-3 ovarian it was 21.3%; in the assay on NCI/ADR-RES ovarian it was 59.3%.
Consider `COc1ccc2c(c1)[nH]c(=O)c1c3cccnc3cn21`, for which the growth in the assay with SK-MEL-2 melanoma was 68.9%; in the assay on EKVX NSCLC, 63.2%; in the assay on SN12C renal it was 13.4%; with UO-31 renal, 41%; in the assay with TK-10 renal, 61.8%; in the assay with ACHN renal, 30.5%. Besides, the growth is -14.4% (active) with CAKI-1 renal; -3.48% (active) in the assay with A498 renal; 23.1% in the assay with CCRF-CEM leukemia; 25.1% in the assay on MOLT-4 leukemia; 32% with RPMI-8226 leukemia; 8.08% (active) with OVCAR-8 ovarian. Also, the growth with SK-OV-3 ovarian was 11.9%; in the assay on IGROV1 ovarian, 20.2%; with OVCAR-3 ovarian it was 23.8%; with HS 578T breast it was 49.6%; in the assay with NCI/ADR-RES ovarian, 0.176% (active).
Regarding `Cc1ccc(NS(=O)(=O)c2ccc3c(c2)C2OCCC2C(c2ccc(C(=O)C(C)C)cc2)N3)cc1C` (configuration not stated), the growth with SK-MEL-2 melanoma is 72.9%; in the assay with EKVX NSCLC, 24.7%; in the assay on SN12C renal it was 52.3%; with UO-31 renal it was 25.7%; in the assay with TK-10 renal, 63.5%; with ACHN renal, 32.3%. In addition, the growth is 45.5% with CAKI-1 renal; 40.1% in the assay with A498 renal; 60.3% with CCRF-CEM leukemia; 31.1% with MOLT-4 leukemia; 58.1% in the assay with OVCAR-8 ovarian; 60.6% with OVCAR-5 ovarian. Also, the growth in the assay with OVCAR-4 ovarian is 34.6%; in the assay with SK-OV-3 ovarian, 59.3%; with IGROV1 ovarian, 56.9%; in the assay with OVCAR-3 ovarian, 59.6%; in the assay with HS 578T breast it was 81.7%; with NCI/ADR-RES ovarian, 41.9%.
For the compound `CC1=C([Se]CC(OC(=O)[C@@H](CO)NC(=O)OC(C)(C)C)C(=O)NC(C)(C)C)C(=O)c2ccccc2C1=O` (some centres not stated), the growth was -79.1% (active) in the assay with SK-MEL-2 melanoma; -56% (active) in the assay with EKVX NSCLC; -100% (active) in the assay on SN12C renal; -100% (active) in the assay with UO-31 renal; -100% (active) in the assay with TK-10 renal; -100% (active) with ACHN renal. Moreover, the growth with CAKI-1 renal is -73.2% (active); in the assay with A498 renal, 7.64% (active); with CCRF-CEM leukemia, -29% (active); in the assay on MOLT-4 leukemia it was -31.6% (active); in the assay on OVCAR-8 ovarian it was -84.9% (active); in the assay on OVCAR-5 ovarian, -100% (active). The growth was -100% (active) in the assay with OVCAR-4 ovarian; -100% (active) with SK-OV-3 ovarian; -100% (active) in the assay with IGROV1 ovarian; -37.1% (active) in the assay with HS 578T breast; -94.7% (active) with NCI/ADR-RES ovarian.
Turning to `CCN1CCN(c2cc(C)nc(NCc3cc(Nc4ccnc5cc(Cl)ccc45)ccc3F)n2)CC1`, the growth is 104% with SK-MEL-2 melanoma; 59.6% in the assay with EKVX NSCLC; 64.3% in the assay with SN12C renal; 69.1% with UO-31 renal; 99.8% in the assay with TK-10 renal; 34.9% in the assay on ACHN renal. For the same compound, the growth in the assay on CAKI-1 renal is 87.8%; in the assay with A498 renal, 36.2%; in the assay with CCRF-CEM leukemia, 16.6%; in the assay with SR leukemia, -18.4% (active); in the assay on RPMI-8226 leukemia, 74.4%; with OVCAR-8 ovarian, 69.6%. Besides, the growth with OVCAR-5 ovarian was 56%; in the assay with OVCAR-4 ovarian it was 50.5%; in the assay with SK-OV-3 ovarian, 87.5%; in the assay with IGROV1 ovarian, 59.1%; in the assay with OVCAR-3 ovarian, 101%; in the assay with HS 578T breast it was 71.4%. Further, the growth in the assay with NCI/ADR-RES ovarian was 82.8%.
Consider `O=C(CC(SCc1ccccc1)c1ccccc1)c1ccccc1` (configuration not stated), for which the growth was 120% in the assay on SK-MEL-2 melanoma; 82.4% in the assay on EKVX NSCLC; 98.8% in the assay with SN12C renal; 84.7% with UO-31 renal; 87.3% with TK-10 renal; 99.6% in the assay with ACHN renal. In addition, the growth in the assay with CAKI-1 renal is 95.8%; in the assay on A498 renal, 81.8%; with CCRF-CEM leukemia, 95.9%; with SR leukemia, 41%; in the assay with RPMI-8226 leukemia, 38.5%; with OVCAR-8 ovarian, 103%. Further, the growth in the assay on OVCAR-5 ovarian is 98.4%; in the assay with OVCAR-4 ovarian, 90%; in the assay with SK-OV-3 ovarian, 99.7%; with IGROV1 ovarian it was 91.4%; in the assay with OVCAR-3 ovarian it was 86.5%; with HS 578T breast it was 107%. Moreover, in the assay on NCI/ADR-RES ovarian, the growth is 93.5%.
For the compound `O=C(CSc1nnc(-c2ccc(NC(=O)c3cccnc3)cc2)o1)Nc1cccc(Br)c1`, the growth with SK-MEL-2 melanoma was 96.5%; with EKVX NSCLC it was 88.3%; with SN12C renal, 51.1%; in the assay on UO-31 renal, 95.9%; in the assay on TK-10 renal it was 121%; in the assay with ACHN renal, 99.2%. Moreover, the growth in the assay on CAKI-1 renal is 82.6%; in the assay with A498 renal, 96.2%; with CCRF-CEM leukemia, 72.2%; with MOLT-4 leukemia, 84.5%; in the assay with OVCAR-8 ovarian, 88.7%; in the assay with OVCAR-5 ovarian, 99.3%. Also, the growth in the assay on OVCAR-4 ovarian was 93.8%; in the assay on SK-OV-3 ovarian, 110%; in the assay on IGROV1 ovarian, 80.5%; with OVCAR-3 ovarian, 107%; in the assay on HS 578T breast, 90.6%; in the assay with NCI/ADR-RES ovarian it was 93.8%.
In the case of `O=C(CSc1nccc(Nc2ccc(S(=O)(=O)Nc3nccs3)cc2)n1)c1ccc(F)cc1`, the growth in the assay with SK-MEL-2 melanoma is 105%; in the assay with EKVX NSCLC, 97.5%; in the assay on SN12C renal, 110%; in the assay on UO-31 renal, 75.8%; in the assay with TK-10 renal, 110%; with ACHN renal, 103%. Moreover, the growth in the assay on CAKI-1 renal was 96.4%; with A498 renal it was 109%; in the assay on CCRF-CEM leukemia it was 108%; with MOLT-4 leukemia, 115%; with OVCAR-8 ovarian it was 98.1%; in the assay with OVCAR-5 ovarian, 106%. The growth in the assay with OVCAR-4 ovarian is 99.2%; in the assay with SK-OV-3 ovarian, 97.6%; with IGROV1 ovarian, 106%; with OVCAR-3 ovarian, 111%; in the assay with HS 578T breast, 97.9%; in the assay with NCI/ADR-RES ovarian, 101%.
Turning to `O=C(Nc1ccccc1Cl)Oc1ccc(-c2ccccc2)cc1`, the growth in the assay on SK-MEL-2 melanoma is 120%; in the assay with EKVX NSCLC it was 98%; in the assay on SN12C renal it was 98.9%; in the assay on UO-31 renal, 84.5%; in the assay on TK-10 renal it was 118%; in the assay on ACHN renal, 101%. Besides, the growth with CAKI-1 renal was 81.8%; in the assay on A498 renal, 167%; in the assay on CCRF-CEM leukemia, 120%; in the assay on SR leukemia it was 133%; in the assay on RPMI-8226 leukemia, 94.2%; in the assay with OVCAR-8 ovarian, 103%. The growth in the assay with OVCAR-5 ovarian was 98.9%; with OVCAR-4 ovarian it was 103%; in the assay on SK-OV-3 ovarian, 121%; in the assay with IGROV1 ovarian it was 108%; in the assay with OVCAR-3 ovarian, 150%; in the assay with HS 578T breast it was 180%. For the same compound, in the assay with NCI/ADR-RES ovarian, the growth was 101%.
